Screening results as filed in PubChem.
The list is not random: actives were taken first. Their share in the collection is about 19%.
DT40 TDP1 CPT: qHTS for Inhibitors of human tyrosyl-DNA phosphodiesterase 1 (TDP1): qHTS in cells in presence of CPT | Potency, µM (top dose mostly 46.2 µM), hits mostly inhibitors | chicken DT40 Tdp1-/-;hTDP1 cells + 20 nM CPT, ATP luminescence, 48 h | actives 12% (n = 420,000); also: nearly all actives have a fitted effect of over 55% in size
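Chicken DT40 Tdp1-/- cells stably complemented with human TDP1 were seeded at 400 cells/well in medium containing 20 nM camptothecin, exposed to pin-transferred compounds, and grown at 37 °C for at least 48 hr. Viability was read as ATP luminescence.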
TDP1 block: qHTS Assay for Inhibitors of Tyrosyl-DNA Phosphodiesterase (TDP1); recombinant TDP1, AlphaScreen DNA substrate cleavage; Tyrosyl-DNA phosphodiesterase 1 (Homo sapiens), Q9NUW8; actives 0.28% (n = 350,000); Potency, µM (doses to about 130 µM), usual class: inhibitors; also: nearly all actives have a fitted effect of over 40% in size
Target sequence (Q9NUW8 whole entry, looked up): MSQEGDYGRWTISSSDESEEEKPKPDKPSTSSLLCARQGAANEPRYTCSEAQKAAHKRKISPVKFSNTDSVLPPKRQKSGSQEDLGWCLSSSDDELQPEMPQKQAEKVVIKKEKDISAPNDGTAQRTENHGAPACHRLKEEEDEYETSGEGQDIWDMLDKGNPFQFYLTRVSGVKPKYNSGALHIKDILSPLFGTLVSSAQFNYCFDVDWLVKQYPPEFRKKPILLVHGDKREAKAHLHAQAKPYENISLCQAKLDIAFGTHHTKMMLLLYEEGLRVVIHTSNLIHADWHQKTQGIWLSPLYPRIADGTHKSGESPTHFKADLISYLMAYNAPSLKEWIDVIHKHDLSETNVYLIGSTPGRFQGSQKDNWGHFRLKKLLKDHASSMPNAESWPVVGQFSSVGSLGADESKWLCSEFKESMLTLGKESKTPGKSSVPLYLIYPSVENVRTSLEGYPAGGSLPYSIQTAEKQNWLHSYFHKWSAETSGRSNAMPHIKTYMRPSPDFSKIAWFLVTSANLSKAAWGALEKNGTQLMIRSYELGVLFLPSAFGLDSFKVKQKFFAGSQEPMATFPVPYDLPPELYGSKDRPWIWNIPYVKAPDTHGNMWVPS
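E. coli-derived human Tdp1, 1 nM final. Cpd preinc 15 min RT; substrate 15 nM final, 5 min RT; AS bead mix 10 ug/ml final, 10 min RT. Signal loss = tyrosine-FITC cleavage. No-enzyme wells = max signal.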
TGFb inhibitor: qHTS for Inhibitors of TGF-b; HepG2 CAGA-GFP TGF-b/SMAD3 reporter, GFP fluorescence, 18 h; TGF-beta stimulated, 500 pg/mL final; Potency, µM (titrated, usually from 46.1 µM), actives largely listed as inhibitors; actives 1.2% (n = 410,000); also: nearly all actives have a fitted effect of over 65% in size
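GFP signal (ex488/em500-530) from TGF-beta-stimulated HEPG2 CAGA-GFP cells, 500 pg/mL final, 18 h at 37 degrees C in DMEM plus 1% FBS, normalized to unstimulated and DMSO-stimulated controls.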
IL-1B inflam inh: qHTS for Inhibitors of Inflammasome Signaling: IL-1-beta AlphaLISA Primary Screen. THP-1 LPS/ATP IL-1B secretion, AlphaLISA, 16 h; stronger effect = lower value. activity change, % at 57.5 µM. actives 4.7% (n = 360,000). AID 743279, 2014; in the data active = activity change below about -50%; inconclusive = mostly about -30% to -49%
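THP-1 cells pretreated 1 hr with compounds (up to 57.5 uM final), then stimulated with LPS (250 ng/mL final) plus ATP (1.25 mM final); secreted IL-1B measured by AlphaLISA after 16 hr, decreased signal indicating inhibition.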
TDP1 cell noCPT: qHTS for Inhibitors of human tyrosyl-DNA phosphodiesterase 1 (TDP1): qHTS in cells in absence of CPT | DT40 Tdp1-/- hTDP1 cells, no CPT, ATP luminescence, 48 h | Potency, µM (titrated, usually from 46.2 µM), actives largely listed as inhibitors | actives 15% (n = 420,000) | AID 686978, 2013; also: nearly all actives have a fitted effect of over 55% in size
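Seeded 400 DT40-hTDP1 cells/well (vehicle DMSO, no 20 nM CPT); pinned compounds; ≥48 hr at 37 °C; CellTiter-Glo luminescence as viability measure.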
HepG2 viability: qHTS for Inhibitors of TGF-b: Cytotox Counterscreen; HepG2 CAGA-GFP viability, ATP luminescence, 18 h; Potency, µM (top dose mostly 46.1 µM), most hits filed as cytotoxic; actives 0.76% (n = 410,000); AID 588856, 2011
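CellTiter-Glo luminescence gave cytotoxicity after 18 hours at 37 degrees C. The cells were HepG2 CAGA-GFP in 1% FBS DMEM, stimulated with 500 pg/mL TGF-beta after compound addition. %Activity was normalised to no-cell wells (complete cell-killing) and DMSO (no toxicity), and curves were fitted and classified.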
Numbers stand for hits; 0 = inactive; ? = inconclusive; - = no result shown. Unless noted, calls follow the shape of the dose curve; as a rule, active = well fitted curve in the direction sought with a large enough effect; inconclusive = small, poorly fitted or top-dose-only effect, or another doubt; inactive = no such curve, though single readings can be large; an effect the other way counts as inactive or inconclusive.

SMILES	DT40 TDP1 CPT	TDP1 block	TGFb inhibitor	IL-1B inflam inh	TDP1 cell noCPT	HepG2 viability
NCCSc1c(-c2ccc(Cl)cc2)[nH]c2ccccc12	?	0	?	-65	?	0
Cc1onc(-c2ccccc2Cl)c1C(=O)c1ccccc1	0	0	0	-	?	0
O=C(CC1C(=O)NCCN1Cc1ccc(-c2ccccc2)cc1)NC1CCC1 (stereo not given)	0	0	0	0	14.6µM	0
CCOc1ccc(NC(=O)Cn2ccn(-c3ccc(F)c(F)c3)c(=O)c2=O)cc1	0	0	0	-	0	0
CCOC(=O)c1[nH]c2ccc(F)cc2c1NC(=O)CCN1CCOCC1	0	0	0	0	0	0
CCOC(=O)Nc1ccc2c(CN3C(=O)NC(CC)(CC)C3=O)cc(=O)oc2c1	?	0	0	0	?	0
CCn1c(O)c(/C=C2\C=NN=C2c2ccccc2)sc1=S	0	-	0	?	?	0
CCOC(=O)c1ccc2c(c1)C1C=CCC1C(C(=O)OCC)N2 (stereo not given)	?	-	0	0	?	0
Cc1cc(C)c(C(=O)N2CCCC(N3CCN(c4cccc(C(F)(F)F)c4)CC3)C2)o1 (stereo not given)	21µM	0	?	0	8.2µM	0
Cc1cc(NCCN2CCOCC2)c2ccc3ccccc3c2n1	?	0	0	-82	?	0
O=C(CSc1nc(-c2ccc(F)cc2)[nH]c1-c1ccccc1)Nc1ccccc1	18µM	0	?	-	12µM	0
CCOC(=O)[C@]12CCC=C1N(Cc1cccc3ccccc13)C(=O)[C@H](CC(=O)NCc1ccccc1)C2	?	-	-	0	?	-
Cc1ccccc1S(=O)(=O)N1CCN(c2ccc3c(c2)C2CC3CCN2C(=O)OCc2ccccc2)CC1 (stereo not given)	?	-	?	0	16µM	0
COc1cccc(C(=O)Nc2cccc3c2ccc2cccn23)c1	16µM	0	0	0	23µM	0
Cn1ccnc1C1CCCCN1C(=O)c1cc(COc2ccc(F)cc2F)on1 (stereo not given)	?	-	0	0	13µM	0
COc1ccc(CCC(=O)NCCS(=O)(=O)N2CCN(c3ccc(F)cc3)CC2)cc1	0	0	0	0	?	0
O=C(CCN1C(=O)/C(=C\c2ccccc2)SC1=S)N1CCOCC1	8.2µM	-	0	-63.2	10.3µM	0
CCC/C(O)=C1\C(=O)CC(C)(C)CC1=Nc1ccc(OC)cc1OC	2.91µM	0	0	0	2.06µM	0
Cc1nnc(N2CCCC(C(=O)Nc3ccccc3C(F)(F)F)C2)c2nn(-c3ccccc3)c(C)c12 (stereo not given)	18.4µM	0	0	-	18.4µM	0
O=C(Nc1ccc(Cl)cn1)c1cnn2c1NC(=C1CC1)C=C2C(F)F	?	-	0	-	0	0
CCc1ccc2oc(C(=O)Nc3cc(C)ccc3C)cc(=O)c2c1	0	0	0	-	0	0
COc1ccc(CCNC(=O)CCc2c(C)nc3cc(-c4ccccc4OC)nn3c2C)c(OC)c1	?	0	?	-	16µM	0
COc1cc2c(c(OC)c1)C(c1cccc(F)c1F)CC(=O)N2 (stereo not given)	0	0	0	-	0	0
